19 molecules from the supplement of paper PMC9942566 can be followed below.

SMILES strings stand for the structures. ± gives the standard deviation of the averaged measurements.

The test system of the test is Serratia marcescens K904 PosmB-luxCDABE reporter (pMQ747). Briefly: PosmB-lux reporter fold induction (RLU/OD600 relative to no-compound control), highest over Biolog concentrations; higher = stronger Rcs reporter activation. The conditions noted are these: wild type K904; 4 h. How it is done: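 Serratia marcescens K904 (wild type) or its isogenic ΔrcsB mutant, carrying the Rcs-dependent PosmB-luxCDABE reporter plasmid pMQ747, was grown in LB at OD600 0.1 in Biolog Phenotype MicroArray plates PM11-20 for 4 h at 30-32°C. Each compound is present at 3-4 proprietary concentrations (not stated); per the Fig. S1 legend the value given is the highest fold over those wells. Three independent trials.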
As for `S=c1nc[nH]c2nc[nH]c12` [6-Mercapto-purine] (Biolog plate: PM13, well positions: C1-4), the “PosmB-lux reporter fold induction” value amounted to 1.6 ± 0.2. Consider `Cc1cc(O)cc(C)c1Cl` [chloroxylenol] (Biolog plate: PM16, well positions: H5-8), for which the “PosmB-lux reporter fold induction” value was 2.08 ± 0.6. For `[Na+].[O]=[V](=[O])[O-]` [Sodium metavanadate] (Biolog plate: PM14, well positions: F9-12) the value was 3.94 ± 1.2. As to `O=C(O)c1cn(C2CC2)c2cc(N3CCNCC3)c(F)cc2c1=O` [ciprofloxacin] (Biolog plate: PM20, well positions: D5-8), the “PosmB-lux reporter fold induction” value amounted to 1.63 ± 0.41. Regarding `Oc1c(I)cc(Cl)c2cccnc12` [5-chloro-7-iodo-8-hydroxy-quinoline] (Biolog plate: PM16, well positions: A9-12), the “PosmB-lux reporter fold induction” value is 1.27 ± 0.55. Take `CCn1cc(C(=O)O)c(=O)c2cc(F)c(N3CCNC(C)C3)c(F)c21` (centres undefined) [Lomefloxacin] (Biolog plate: PM11, well positions: B9-12): the “PosmB-lux reporter fold induction” value worked out at 1.5 ± 0.2. In the case of `Cc1noc(NS(=O)(=O)c2ccc(N)cc2)c1C` [sulfisoxazole] (Biolog plate: PM18, well positions: C5-8), the “PosmB-lux reporter fold induction” value is 0.979 ± 0.2. As for `CCN(CC)CCOC(=O)c1ccc(N)cc1` [Procaine] (Biolog plate: PM15, well positions: A2-4), the “PosmB-lux reporter fold induction” value is 1.21 ± 0.28.

Take `C[C@H]1c2cccc(O)c2C(=O)C2=C(O)[C@]3(O)C(=O)C(C(N)=O)=C(O)[C@@H](N(C)C)[C@@H]3[C@@H](O)[C@@H]21` [Doxycycline] (Biolog plate: PM13, well positions: C5-8): the “PosmB-lux reporter fold induction” value was 1.48 ± 0.11. In the case of `Oc1c(Cl)cc(Cl)c2cccnc12` [5,7-Dichloro-8-hydroxyquinoline] (Biolog plate: PM15, well positions: C1-4), the “PosmB-lux reporter fold induction” value is 2.24 ± 0.92. Then `O=c1[nH]c(=O)n([C@H]2C[C@H](O)[C@@H](CO)O2)cc1C(F)(F)F` [trifluorothymidine] (Biolog plate: PM18, well positions: B1-4), with 1.81 ± 0.69; and `CN(C)CCC=C1c2ccccc2CCc2ccccc21` [amitriptyline] (Biolog plate: PM20, well positions: A2-4), with 1.19 ± 0.11.

Regarding `NO` [hydroxylamine] (Biolog plate: PM19, well positions: G9-12), the “PosmB-lux reporter fold induction” value is 1.82 ± 0.33. In the case of `CO[C@@]1(NC(=O)CSCC#N)C(=O)N2C(C(=O)O)=C(CSc3nnnn3C)CS[C@@H]21` [Cefmetazole] (Biolog plate: PM15, well positions: A9-12), the “PosmB-lux reporter fold induction” value came out at 1.21 ± 0.23. For `CO/N=C(\C(=O)N[C@@H]1C(=O)N2C(C(=O)O)=C(COC(C)=O)CS[C@H]12)c1csc(N)n1` [cefotaxime] (Biolog plate: PM16, well positions: A2-4), the “PosmB-lux reporter fold induction” value was 0.992 ± 0.32. As for `CCN(CC)CC(=O)Nc1c(C)cccc1C` [lidocaine] (Biolog plate: PM18, well positions: D9-12), the “PosmB-lux reporter fold induction” value is 1.37 ± 0.17. In the case of `O=[Si](O)O` [sodium metasilicate] (Biolog plate: PM18, well positions: E1-4), the “PosmB-lux reporter fold induction” value turned out to be 1.11 ± 0.32. For `CC(C)(C)CC(C)(C)c1ccc(OCCOCC[N+](C)(C)Cc2ccccc2)cc1` [Benzethonium chloride] (Biolog plate: PM12, well positions: E9-12), the “PosmB-lux reporter fold induction” value came to 2.27 ± 0.38. For `c1cnc2c(c1)ccc1cccnc12` [1,10-Phenanthroline] (Biolog plate: PM15, well positions: C9-12), the “PosmB-lux reporter fold induction” value worked out at 1.36 ± 0.36.
